Assay results from PubChem BioAssay (NCI).
About 83,000 compounds went through this panel and 20% of them were active in at least one assay; those are over-represented in the sample as a whole.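 Method: cells in 96-well plates; compound added at one concentration; 48 h incubation; percent growth measured; values under 10 scored active.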 Values without a mark were called inactive. Calls of active or inactive are those of the source.

Each compound was assayed on HL-60(TB) leukemia (assay: NCI-60 one-dose screen, 48 h (100 = growth as untreated, 0 = no growth, -100 = all killed)). Settings: 10 µM unless noted.
With `COc1cc2c(cc1-c1c(C)noc1C)ncc1nc(-c3ccccn3)n([C@H](C)COC(F)F)c12` the growth was 33.6%.
Work on `COc1ccc(OC)c(-c2cn3nc(-c4c[nH]c5ccc(Br)cc45)sc3n2)c1` yielded a growth of 86.3%.
`CCOC(=O)c1c(C)nc2c(c1N)/C(=C/c1cccs1)C(=O)N2c1ccc(OC)cc1` gave a growth of 90.2%.
With `CC(=O)Nc1ccc2c(c1)C(N1CC3CCC(CC3)C1)c1ccccc1-2` (centres undefined) the growth was 52.3%.
Work on `COc1cc2ncnc(Nc3ccc(S(=O)(=O)Nc4nccs4)cc3)c2cc1OCCCN1CCCC1` yielded a growth of 109%.
`CC1(C)CC[C@]2(C(=O)Nc3ccccn3)CC[C@]3(C)C(=CC[C@@H]4[C@@]5(C)C/C(=C/c6ccncc6)C(=O)C(C)(C)[C@@H]5CC[C@]43C)[C@@H]2C1` was tested, and the growth was -0.971% (active).
`COc1ccc(CCN2C(=O)CCSC2=S)cc1OC` showed a growth of 98.1%.
Work on `CCCCC(C=O)(C=C=C(C)C)CC` (centres undefined) yielded a growth of 104%.
In the case of `COc1ccc(-c2nn(-c3cccc(NC(=O)c4cc(C(F)(F)F)cc(C(F)(F)F)c4)c3)cc2-c2ccncc2)cc1Cl`, the growth is reported as 88.9%.
For `O=C1CCCN1C1CCN(Cc2cc3ccccc3[nH]c2=O)c2ccccc21` (centres undefined), the growth was 95.6%.
`CCOC(=O)c1c(C)[nH]c(CO)c1C` showed a growth of 97.1%.
`Cc1ccc(-c2nc(C(Cl)Cl)n3nc(-c4ccccc4)cc3n2)cc1` showed a growth of 61.3%.
For `CC(=O)Oc1ccccc1C(=O)N=C1[Se]CCN1C(=O)c1ccccc1OC(C)=O`, the growth was -34.4% (active).
In the case of `O=C(Nc1cccc([N+](=O)[O-])c1)c1cccc(C(=O)Nc2cccc([N+](=O)[O-])c2)c1`, the growth is reported as 81%.
For `CCCn1c2cc(OCc3cn(-c4ccc(Br)cc4)nn3)ccc2c2ccnc(C)c21`, the growth was -61.3% (active).
`O=C1C=CC(=O)N1c1cc(Cl)c(Cl)cc1Cl` showed a growth of 80.4%.
`CCCCn1c(-c2ccc(C(=O)O/N=C(\N)c3ccc4c(c3)OCO4)cc2)nc(-c2ccccc2)c1-c1ccccc1` was tested, and the growth was -52.4% (active).
`C[C@@H]1CN(c2cnc(C(=O)Nc3cc(F)cc4cccnc34)cn2)C[C@H](C)N1` was tested, and the growth was 82.4%.
Compound `CC(C)(C)CC(C)(C)Nc1c(-c2ccc3c(c2)OCO3)nc2cnccn12` has a growth of 77.8%.
For `FC(F)(F)c1cc(CNc2nc(Cl)ncc2Br)cc(C(F)(F)F)c1`, the growth was 85.2%.
For `CCOC(=O)/C=C1\S/C(=N\Nc2cc(=O)[nH]c3ccc(OC)cc23)N(c2ccccc2)C1=O`, the growth was 96.1%.
`Brc1ccc(/C=C(/C2=NCCN2)n2ccc3ccccc32)cc1` gave a growth of 26.2%.
In the case of `Cc1ccc(C(=O)/C(=C\c2ccc([N+](=O)[O-])cc2)S(=O)Cc2ccc(F)cc2)cc1` (centres undefined), the growth is reported as -7.36% (active).
`O=C1Nc2cc(-c3ccc(NC(=O)c4ccccc4)cc3)ccc2/C1=C/c1ccc[nH]1` was tested, and the growth was 99.2%.
In the case of `COc1cc(/C=C2\CN(C)C/C(=C\c3cc(CN4CCCC4)c(O)c(OC)c3)C2=O)cc(CN2CCCC2)c1O`, the growth is reported as 43.3%.
`Cc1nn(-c2cc(NC3CCC(O)CC3)c3c(=O)[nH]c(CCC(F)(F)F)cc3c2)c2c1C(=O)CC(C)(C)C2` (centres undefined) gave a growth of 28%.
In the case of `CCCC(=O)NC(c1ccc2c(c1)OCO2)c1cc(Cl)c2cccnc2c1O` (centres undefined), the growth is reported as -19.5% (active).
With `CC1CC(O)CC(C)(C)C1` (centres undefined) the growth was 80.8%.
Compound `N#C/C(=C\c1ccc(Cl)cc1Cl)C(=O)Nc1ncc(Cc2ccc(Cl)c(Cl)c2)s1` has a growth of 98.8%.
`CCCCCCCCCCCCCCCC(=O)OC[C@@]1(O)C[C@@]23CC[C@@H]4C(C)(C)CCC[C@@]4(C)[C@@H]2CC[C@H]1C3` showed a growth of 73.3%.
With `Cc1nc2sc(C(=O)Nc3ccccc3)c(N)c2cc1C(C)O` (centres undefined) the growth was -2.23% (active).
`CCOC(=O)c1c(Cl)c2c(n1Cc1ccccc1)-c1oncc1CCC2` was tested, and the growth was 25.7%.
Compound `CN(C)CCN1C(=O)c2cccc3c(/C=C/CN4C(=O)c5cccc6cccc(c56)C4=O)ccc(c23)C1=O` has a growth of 12.9%.
In the case of `CCCC(C)c1cc(Cc2cc(Cl)cc(Cl)c2O)c(O)c(Cc2cc(Cl)cc(Cl)c2O)c1` (centres undefined), the growth is reported as 4.98% (active).
`Cc1nc(N)[nH]c(=O)c1C` gave a growth of 218%.
With `Cc1ccc(C(=O)C2C(=O)C3CCC2C3)cc1` (centres undefined) the growth was 98.3%.
`Cc1nn(-c2ccccc2)c2nc(Cl)c(C=O)c(-c3ccccc3)c12` showed a growth of 95.8%.
Compound `CCOc1cc2c(cc1OCC)C(c1cc(C)c(O)c(C)c1)NCC2` (centres undefined) has a growth of 81.7%.
Compound `CC1=C(C/C=C(\C)CCC[C@H](C)CCC[C@H](C)CCCC(C)C)C(=O)c2ccccc2C1=O` has a growth of 105%.
